Screening data from PubChem.
ERa coact inh: ER-alpha (human) coactivator binding inhibition; TR-FRET ER-alpha LBD / SRC-1 peptide, estradiol-bound; inhibition, % at 25.6 µM; 86,000 compounds, 1.7% hits; AID 629; in the data active means inhibition above about 50%
Target sequence (P03372 whole entry, looked up, the tested form may be a part): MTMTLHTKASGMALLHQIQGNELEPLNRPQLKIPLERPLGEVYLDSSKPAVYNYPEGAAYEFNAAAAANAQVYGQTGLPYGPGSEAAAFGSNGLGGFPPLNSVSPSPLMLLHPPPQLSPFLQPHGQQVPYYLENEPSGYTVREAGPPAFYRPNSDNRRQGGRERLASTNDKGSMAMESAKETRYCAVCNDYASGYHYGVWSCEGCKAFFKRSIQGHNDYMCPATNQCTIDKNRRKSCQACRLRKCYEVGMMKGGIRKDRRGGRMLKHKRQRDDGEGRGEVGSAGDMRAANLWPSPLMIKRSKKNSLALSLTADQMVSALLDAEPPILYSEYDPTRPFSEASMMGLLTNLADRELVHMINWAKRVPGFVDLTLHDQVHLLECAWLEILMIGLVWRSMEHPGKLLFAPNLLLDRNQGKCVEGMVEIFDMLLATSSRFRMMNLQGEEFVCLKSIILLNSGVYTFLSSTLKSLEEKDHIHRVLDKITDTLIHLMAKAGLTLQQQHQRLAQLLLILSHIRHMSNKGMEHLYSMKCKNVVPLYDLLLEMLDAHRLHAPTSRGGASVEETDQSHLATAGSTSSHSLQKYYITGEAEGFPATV
Smad3 FoxH1 inh: blocks human Smad3 binding to FoxH1 peptide. P84022. TR-FRET Smad3/Dy647-FoxH1 peptide binding, europium anti-His. inhibition, % at 25 µM. 88,000 compounds, 0.29% hits;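 active means compounds that reduce the energy-transfer binding signal between the protein and its labelled peptide by more than half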
ERa coact pot: enhances coactivator binding to human estrogen receptor alpha. P03372. TR-FRET ERalpha-LBD/SRC-Cy5 coactivator binding, 2 h; 100 = basal binding, no effect. coactivator binding (% of control), % at 25.6 µM. 86,000 compounds, 1.3% hits. AID 639; in the data active means activity above about 200%;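 further: binding measured in presence of low estradiol as agonist stimulus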
Calb biofilm kill: kills Candida albicans biofilms; C. albicans biofilm + clotrimazole, Alamar Blue; inhibition, % at 6 µM; 85,000 compounds, 0.14% hits;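 active means inhibition above 20%; inactive means inhibition below 20%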;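 further: preformed 24 hr biofilms exposed to compound for 48 hr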
MT1-MMP txn act: MT1-MMP promoter transcription activation | HT1080 MT1-MMP promoter luciferase reporter, luminescence, overnight; stronger effect = higher value | activation factor at 10 µM | 86,000 compounds, 0.16% hits | AID 750;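 active means activation factor of at least 2 for MT1-MMP transcription at 10 µM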
ERb SRC1 inh: blocks coactivator binding to human estrogen receptor beta; inhibition, % at 25.6 µM; Q92731; 86,000 compounds, 1.3% hits; TR-FRET ER-beta LBD / SRC1-Cy5 peptide binding; receptor agonist-loaded with 1 µM estradiol;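 active means compounds whose percent inhibition of the receptor-coactivator binding signal exceeds about 50% in the single-dose screen, limit read from the data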
A number is an active result; – = inactive; · = no result shown; [ ] = remark or other dose. The list is not random: actives were taken first. Their share in the collection is about 3.8%.

SMILES	ERa coact inh	Smad3 FoxH1 inh	ERa coact pot	Calb biofilm kill	MT1-MMP txn act	ERb SRC1 inh
CCOC(=O)C1=C(O)/C(=C/c2ccc(CNC(=O)C(=O)Nc3ccc(C)cc3)o2)N=C1C	55.0[fluorescence artefact?]	–	–	–	–	–
CCC(C)(C)n1nnnc1C(c1cc2cc(OC)ccc2[nH]c1=O)N1CCc2ccccc21 (configuration not stated)	–	–	–	–	–	–
Nc1c(Br)cc2oc(-c3ccccc3)nc2c1Br	–	–	–	–	2	–
CNC(=O)CN(c1ccc(F)cc1)S(=O)(=O)c1cc(C)ccc1OC	–	–	–	–	–	–
Cc1ccc(NC(=O)c2ccc(OC(=O)CCN3C(=O)c4ccccc4C3=O)cc2)cc1	–	–	372[fluorescence artefact?]	–	–	–
COc1ccc(C(c2nnnn2CCc2ccccc2)N2CCN(C3CCCC3)CC2)cc1OC (configuration not stated)	–	–	–	–	–	93[fluorescence artefact?]
Cn1c(SCC(=O)Nc2ccc3c(c2)oc2ccccc23)nnc1-c1ccccc1	52	–	251[fluorescence artefact?]	–	–	–
COc1cccc(C2=NC(C)(C)NC(c3ccccc3O)C2)c1 (configuration not stated)	–	–	–	–	2.1	–
COc1cc(NC(=O)CSc2nnnn2-c2ccccc2)cc(OC)c1OC	–	–	229[fluorescence artefact?]	–	–	–
COc1cccc(C2CC(c3ccccc3)Nc3ncnn32)c1 (configuration not stated)	–	–	–	–	–	–
Cn1c(C(=O)NC2CCCCC2)cc2c(=O)n(C)c3ccccc3c21	–	–	–	–	–	–
O=C(Nc1ccn(C2CC(OC(=O)c3ccccc3)C(CO)O2)c(=O)n1)c1ccccc1 (configuration not stated)	–	–	507[fluorescence artefact?]	·	–	–
Cc1ccc(CNC(=O)c2cc3c(=O)n(C)c4ccccc4c3n2C)cc1	–	–	291[fluorescence artefact?]	–	·	–
Cc1ccc(CCNS(=O)(=O)c2cnc[nH]2)cc1	–	–	–	–	–	70
CC(=O)c1sc(N2C(=O)c3oc4ccccc4c(=O)c3C2c2ccc(C)o2)nc1C (configuration not stated)	64	–	–	–	–	–
O=C(Nc1ccccc1)c1cccc(-c2nnc(-c3ccccc3)o2)c1	–	–	309.2[fluorescence artefact?]	–	–	–
O=C(c1ccco1)n1c(=S)nc2ccccn21	–	–	–	–	–	–
CC(C)Oc1cc(O)c2c(c1)OCC=C2CCC(=O)O	·	–	·	·	·	·
COc1ccc2nc(SCc3cccnc3)c(C#N)cc2c1	–	–	202[fluorescence artefact?]	–	–	–
CCCC[C@@H]1C[C@H]1C(NC(=O)c1ccco1)c1ccc(Cl)cc1 (some centres not stated)	·	·	·	·	–	·
O=C(O)[C@@H]1[C@H](C(=O)O)[C@@H]2C(=O)C=C[C@H]1N2Cc1ccccc1	·	–	·	·	·	·
Cc1nnc2sc(-c3ccc(NC(=O)c4ccc(-c5ccc(Cl)cc5Cl)o4)cc3)nn12	70	–	–	–	–	–
Cc1ccc(CN2CCN(Cc3ccc(C)o3)[C@@H](C)C2)o1	·	–	·	·	·	·
Clc1ccc(OCc2nn3c(-c4ccco4)nnc3s2)c(Cl)c1	66[fluorescence artefact?]	–	–	–	–	–
CCOC(=O)C1CCN(C(=O)c2cccnc2Cl)CC1	–	–	–	–	–	–
SMILES	ERa coact inh	Smad3 FoxH1 inh	ERa coact pot	Calb biofilm kill	MT1-MMP txn act	ERb SRC1 inh
CS(=O)(=O)Nc1ccccc1C(=O)N1CCN(c2ccccc2)CC1	–	–	–	–	–	–
O=[N+]([O-])c1ccc(/C=N/Nc2nc(N3CCCCCC3)nc(N3CCCCCC3)n2)o1	–	–	–	–	–	95.5[fluorescence artefact?]
COc1ccc(N2CCn3c2nc2c3c(=O)n(CCCc3ccccc3)c(=O)n2C)cc1	87[fluorescence artefact?]	–	–	–	–	–
CCC1=C2CC[C@H]3C(=O)N(CC)C(=O)[C@H]3[C@H]2[C@@]2(Cc3ccccc3)C(=O)N(CC3CC3)C(=O)N2C1=O	·	·	·	·	–	·
COC(=O)c1ccc(C(NC(=O)OCc2ccccc2)/C(F)=C/[C@@H](C)C(=O)N(C)Cc2cccnc2)cc1 (some centres not stated)	·	·	·	·	–	·
Nn1c(SCC(=O)NC2CCCCC2)nnc1-c1ccc(Cl)cc1	–	–	–	–	–	–
COCc1cc(=O)n2c(-c3ccc(C)cc3)n[nH]c2n1	–	–	–	–	·	59.8
COc1ccc(CC(=O)n2nc(-c3ccc(Cl)cc3)nc2NCc2ccco2)cc1	–	–	–	–	–	–
C[C@H]1C[C@@H]2[C@@H]3CCC4=CC(=O)C=C[C@@]4(C)[C@@]3(F)[C@H](O)C[C@@]2(C)[C@]1(O)C(=O)COP(=O)(O)O	·	–	·	·	·	·
CCOC(=O)C1=C(C)N(CCCC(=O)O)C(=O)NC1c1ccc2c(c1)OCO2 (configuration not stated)	·	·	·	·	–	·
O=c1cc(-c2ccco2)oc2c1ccc1ccccc12	51[fluorescence artefact?]	–	327	–	–	52[fluorescence artefact?]
Cc1ccc(OCc2nn3c(-c4ccco4)nnc3s2)cc1	–	–	–	–	–	–
Cc1ccc(S(=O)(=O)C2(C(=O)N3CCN(C4CCCCC4)CC3)CC2)cc1	·	·	·	·	–	·
C[C@@H](CSC(=N)N)C(N)=O	·	–	·	·	·	·
CCN(CC)S(=O)(=O)c1ccc(NC(=O)Cn2c(=O)oc3ccccc32)cc1	–	–	–	–	–	–
COc1cc(NC(=O)c2cc3c(=O)n(C)c4ccccc4c3n2C)cc(OC)c1OC	–	–	330	–	–	–
CC(C)=C[C@H]1[C@H](COC(=O)c2ccccc2Cl)C1(C)C	·	–	·	·	·	·
CCN(CC)S(=O)(=O)c1cc(C(=O)O)ccc1Cl	–	–	–	–	·	–
COC(=O)[C@@]1(Cc2ccccc2)C=C[C@@H](C)N1C	·	·	·	·	–	·
CCN(CC)C(=O)CSc1nc(-c2cccs2)cc(-c2cccs2)c1C#N	–	–	–	–	–	–
CC(C)C(=O)Nc1nc(-c2ccccc2)ns1	–	–	–	–	2	–
Cc1ccccc1Cn1c(CN2CCc3ccccc3C2)nc2c1c(=O)n(C)c(=O)n2C	–	–	–	–	–	97[fluorescence artefact?]
C=C(C)CN(CC#N)CC(=C)C	·	–	·	·	·	·
O=C(NCCCN1CCCCCC1)c1ccc(CS(=O)(=O)Cc2ccccc2F)o1	–	69.4	635.5[fluorescence artefact?]	–	–	–
O=C(CN1CCOCC1)Nc1ccccc1NC(=O)C1CCN(c2ncccn2)CC1	–	–	–	–	–	–
Cc1nc(NCc2ccc3c(c2)OCO3)c2nnn(Cc3ccccc3)c2n1	63[fluorescence artefact?]	–	–	–	–	–
CCN(c1ccccc1)S(=O)(=O)c1cc(C(=O)O)ccc1C	76	–	–	–	–	74
COC(=O)c1ccccc1NS(=O)(=O)c1ccc2c3c(cccc13)C(=O)N2	–	–	–	–	–	–
COc1ccccc1OC(C)C(=O)Nc1nc(-c2ccc(S(=O)(=O)N3CCOCC3)cc2)cs1 (configuration not stated)	–	–	263[fluorescence artefact?]	–	–	–
Cc1ccccc1C(=O)Nc1ccc(Br)cn1	–	–	204	–	–	–
